Screens: PubChem BioAssay, Broad Institute
Most compounds without a hit are left out; they make up all but 0.46% or so of the library.
PDI turbidity = PDI (human) enzyme inhibition; P07237; inhibition, % at 10 µM; 0.052% of 350,000 active; PDI insulin aggregation turbidity, A650, 90 min;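 active means mean inhibition across replicates of 30% or more, whatever share of single replicates reach that level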
Target sequence (P07237 whole entry, looked up): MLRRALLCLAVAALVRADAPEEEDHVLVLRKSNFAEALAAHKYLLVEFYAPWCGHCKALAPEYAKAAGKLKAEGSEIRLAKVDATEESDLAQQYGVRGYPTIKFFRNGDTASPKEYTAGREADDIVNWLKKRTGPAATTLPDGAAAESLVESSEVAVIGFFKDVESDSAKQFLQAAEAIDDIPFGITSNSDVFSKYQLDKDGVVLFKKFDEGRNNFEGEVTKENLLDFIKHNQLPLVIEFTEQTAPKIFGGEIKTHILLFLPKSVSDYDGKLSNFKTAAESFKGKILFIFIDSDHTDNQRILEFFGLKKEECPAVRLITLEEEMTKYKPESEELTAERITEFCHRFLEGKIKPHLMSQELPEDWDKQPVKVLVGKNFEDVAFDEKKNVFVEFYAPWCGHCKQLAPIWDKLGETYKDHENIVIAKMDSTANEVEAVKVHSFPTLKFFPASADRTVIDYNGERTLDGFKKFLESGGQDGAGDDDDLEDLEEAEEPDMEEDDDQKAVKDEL
CaV13 ICDI inh = Primary screen for inhibitors of IQ motif and Ca2+-dependent inactivation inhibitor domain binding in CACNA1D, Förster resonance energy transfer in living cells, … | HEK cells, CFP/YFP FRET ICDI-IQ, plate reader, 10 min; percent FRET-ratio fall versus neutral wells | inhibition, % at 12.3 µM | 0.098% of 340,000 active | AID 743397;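 active means mean replicate inhibition of at least 30% and at least 1% of replicates passing that level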;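 further: 0% = median of the neutral control wells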
PGC1a acetyl inh = modulators of PGC1a acetylation. 0.17% of 350,000 active. inhibition, % at 15.6 µM. U2OS PGC1a acetylation, AlphaScreen anti-acetyl-lysine; with virally co-expressed GCN5 acetyltransferase;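 active means every replicate shows inhibition of at least 40%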;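 further: 0% = neutral control wells and 100% = positive control wells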
ERp5 block = inhibitors of human ERp5. Q15084. ERp5 insulin aggregation, absorbance 650 nm, 90 min. inhibition, % at 9.99 µM. 0.05% of 350,000 active. AID 651711;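 active means mean replicate inhibition above about 25%, with every replicate also reaching it, limit read from the data, passing the limit was not always enough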
PglD DTNB = blocks C. jejuni PglD acetyltransferase activity; purified PglD enzyme, DTNB colorimetric CoA detection; 0.098% of 360,000 active; inhibition, % at 12.5 µM; in the data active means inhibition above about 16%, passing the limit was not always enough
ERAP1 HTS inh = ERAP1 (human) enzyme inhibition; recombinant ERAP1, Leu-AMC fluorescence, 60 min; AID 652197; inhibition, % at 10.7 µM; Q9NZ08; 0.15% of 340,000 active;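 active means mean replicate inhibition of at least 30%, or all replicates individually reaching that 30% level; inactive means mean below 30% and not every replicate reaching it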;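 further: 0% = neutral control wells and 100% = L-leucinethiol positive control wells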
Starred values were filed as active, the others as inactive; nt = no result shown; + = active, no number.

SMILES	PDI turbidity	CaV13 ICDI inh	PGC1a acetyl inh	ERp5 block	PglD DTNB	ERAP1 HTS inh
C[n+]1ccccc1/C=C/c1ccc(F)c(F)c1	-4	9	nt	4	0	4
COc1ccc(S(=O)(=O)N2CCCC2CNC(=O)C(=O)NC2CCCC2)cc1 (stereo not given)	-3	31*	-25	-2	-1	11
CCCCCCCC(=O)OCC(O)CO (stereo not given)	-5	-5	nt	1	2	0
c1nc(SSc2ncnc3nc[nH]c23)c2[nH]cnc2n1	2	-13	16	-8	nt	33*
N#CC1=C(N)Oc2cc(N)ccc2C1c1ccc(F)cc1F (stereo not given)	-18	+	8	3	1	1
COc1cc(-c2noc(C)c2C(=O)NCc2ccc3c(c2)OCO3)cc(OC)c1OC	-1	-10	39	-5	9	-2
Cc1nn(-c2ccccc2)c(C)c1NC(=O)COC(=O)c1ccccc1	11	-3	4	-4	2	0
Cc1c(/C(O)=C2\C(=O)C(=O)N(CCCN(C)C)C2c2ccccc2)cnn1-c1ccccc1 (stereo not given)	-11	-5	82*	1	nt	-1
CC(C)CC(=O)/C(=C\c1ccc(Cl)cc1Cl)n1cncn1	-3	nt	60*	nt	3	nt
CN(C)CC(=O)N1CCCCN2[C@H](CO)[C@H](c3ccc(-c4cccc(C(=O)N(C)C)c4)cc3)[C@@H]2C1	nt	nt	4	-1	2	-1
CC1CN(Cc2nc3c(c(=O)n(C)c(=O)n3C)n2CCCO)CC(C)O1 (stereo not given)	-2	-3	nt	nt	10	nt
Cn1c(=O)[nH]c(=O)c2c1[nH]c(=S)n2Cc1ccc(Cl)cc1	6	-3	nt	-6	-2	45*
O=C(Nc1ccc(-c2ccccc2)cc1)c1ccco1	0	0	0	-1	5	41*
CN(C)CCNc1ccc2ncn3c4ccc(O)cc4c(=O)c1c23	4	-22	nt	5	nt	33*
CCC[N+](C)(C)C(C)C(OC(C)=O)c1ccccc1 (stereo not given)	-2	-5	-5	6	2	41*
CCOCCCNC(=S)N1CCCN(c2nc3cc(C)c(C)cc3cc2C#N)CC1	16	94*	-8	-1	nt	0
CCCc1cc(=O)oc2c(CN3CCN(C)CC3)c(O)ccc12	13	-2	10	1	-2	34*
CCNC(=S)NNC(=O)c1csc2ccccc12	5	-8	59*	nt	0	nt
O=C(C[C@H]1CC[C@@H]2[C@H](COC[C@@H](O)CN2S(=O)(=O)c2ccccc2)O1)NCC1CCCCC1	nt	nt	-6	-4	-5	2
C[C@@H]1CN([C@@H](C)CO)C(=O)c2cc(NC(=O)C3CCCCC3)ccc2O[C@@H]1CN(C)S(=O)(=O)c1ccc(Cl)cc1	nt	nt	3	nt	nt	nt
COc1ccc(CCCNC(=O)C2(C)Cc3c(-c4ccc(C(N)=O)cc4)ccnc3O2)cc1 (stereo not given)	0	-10	-1	9	4	1
CN(C)S(=O)(=O)c1ccc(Cl)c(NC(=O)CSc2nnnn2-c2ccc(O)cc2)c1	41*	9	nt	1	nt	14
CCN1/C(=C/C=C/c2sc3ccccc3[n+]2CC)Sc2ccccc21	-5	nt	-2	nt	-2	nt
C[C@@H]1CN([C@H](C)CO)C(=O)c2cccc(NC(=O)Nc3ccc(C(F)(F)F)cc3)c2O[C@@H]1CN(C)S(=O)(=O)c1ccccc1	nt	nt	14	nt	nt	nt
O=C(c1ccccc1)N1CCN(c2ccc(NCc3ccc4c(c3)OCO4)cc2)CC1	nt	56*	nt	-6	0	0
CC(=O)NCC(=O)OCC(=O)c1ccc(Br)cc1	10	-3	12	nt	-2	nt
O=C1NC[C@H](Cc2ccccc2)N(C[C@@H]2CCCN2C[C@H](Cc2ccc(O)cc2)N2C[C@H](Cc3ccc(O)cc3)N(CCc3ccccc3)C(=O)C2=O)C1=O	nt	-7	nt	-4	nt	-4
O=C(Nc1ccc(F)cc1F)c1c(C(F)(F)F)ccnc1Oc1ccccc1	13	-20	-18	0	4	-4
